Bioassay records (PubChem BioAssay)
PfHsp90 yeast 2 = growth inhibition of PfHsp90-expressing yeast, primary screen, antimalarial PfHsp90 inhibitor project, S. cerevisiae, BacTiter-Glo luminescence, single point, set 2 | actives 0.32% (n = 310,000) | inhibition, % at 9.4 µM | BacTiter-Glo ATP, 48 h; yeast lacking PDR1 and PDR3 efflux regulators | AID 504621, 2011;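 active = every replicate shows inhibition above about 80%, whatever the replicate mean, limit read from the data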
TIM10 inh = growth inhibitors of isogenic TIM10 control yeast, primary screen, counter-screen for tim10-1 yeast inhibitor project, luminescence, uHTS | S. cerevisiae TIM10 strain growth, BacTiter-Glo luminescence, 24 h | inhibition, % at 10 µM | actives 1.4% (n = 330,000) | AID 463195, 2010;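 active = inhibition of 40% or more at the single tested concentration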;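 note: wild-type TIM10 isogenic control strain grown at permissive 25 °C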
EBI2 antag = EBI2 receptor antagonists, beta-arrestin recruitment, primary screen, cell-based, luminescence, 7a,25-OHC stimulation, uHTS. G-protein coupled receptor 183 (Homo sapiens), P32249. 7a,25-OHC stimulated. inhibition, % at 5 µM. actives 0.81% (n = 360,000); in the data active = inhibition above about 38%;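 note: enzyme fragment complementation signal reports receptor beta-arrestin coupling in cells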
Target sequence (P32249 whole entry, looked up, the tested form may be a part): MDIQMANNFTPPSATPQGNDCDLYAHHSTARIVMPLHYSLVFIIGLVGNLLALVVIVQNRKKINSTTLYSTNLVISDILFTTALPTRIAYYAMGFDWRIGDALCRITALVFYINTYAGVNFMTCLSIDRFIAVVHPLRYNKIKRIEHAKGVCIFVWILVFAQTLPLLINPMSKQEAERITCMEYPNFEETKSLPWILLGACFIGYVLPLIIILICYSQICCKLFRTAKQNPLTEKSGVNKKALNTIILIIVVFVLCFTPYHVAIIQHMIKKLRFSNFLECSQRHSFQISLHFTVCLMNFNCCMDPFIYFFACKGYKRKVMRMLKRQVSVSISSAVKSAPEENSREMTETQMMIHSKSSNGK
tim10-1 inh = growth inhibitors of tim10-1 mutant yeast, primary screen, luminescence, uHTS; S. cerevisiae tim10-1 ts strain growth, BacTiter-Glo, 24 h; inhibition, % at 20 µM; actives 2.2% (n = 330,000); AID 463190, 2010;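 active = inhibition of at least 40%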;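 note: mutant grown at 25 °C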
tim23-1 inh = growth inhibitors of tim23-1 mutant yeast, primary screen, luminescence, uHTS. S. cerevisiae tim23-1 growth, BacTiter-Glo luminescence, 24 h. inhibition, % at 20 µM. actives 1.3% (n = 330,000);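 active = growth inhibition of the mutant yeast at or above 50%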;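 note: temperature-sensitive mutant grown at 25 °C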
SKKanGAS inh = S. pyogenes SKKanGAS growth inhibitors in kanamycin, primary screen, streptokinase expression inhibitor project, SKKanGAS strain, BacTiter-Glo luminescence; 6 h; inhibition, % at 7.5 µM; actives 1.3% (n = 300,000); AID 1662, 2009;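 active = mean replicate score, as percent of positive control median, at least 50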;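 note: strain carries kanamycin resistance gene driven by streptokinase promoter and grows in 40 µg/ml kanamycin; loss of luminescence reflects streptokinase promoter inhibition or plain growth inhibition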
EBI2 conf = EBI2 antagonist hit retest, beta-arrestin, confirmation, cell-based, single concentration, luminescence, 7a,25-OHC stimulation; shares compounds with EBI2 antag; 7a,25-OHC antagonism; inhibition, % at 5 µM; actives 29% (n = 2,400); AID 651997, 2013;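 active = inhibition of at least 50%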
EBI2 agonist = EBI2 agonist activity of antagonist hits, confirmation, counter-screen for EBI2 antagonist project, cell-based, single concentration, agonist mode, luminescence; shares compounds with EBI2 antag; EBI2-expressing cells, 60 min; 0% vehicle, 100% 7α,25-dihydroxycholesterol control; activation, % at 5 µM; 2,400 tested, under 10 active; AID 652000, 2013;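 active = activation of at least 50%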
bGal cs = E. coli beta-galactosidase enzyme inhibition, confirmation, counter-screen for EBI2 antagonist project, biochemical, luminescence, single concentration; actives 1% (n = 2,400); inhibition, % at 5 µM; shares compounds with EBI2 antag; purified beta-galactosidase, luminescent Galacton Star, 15 min; AID 652176, 2013;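 active = replicate-average signal at least 3 plate SD below neutral wells, shown as high inhibition, flagging enzyme-inhibiting false positives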;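 note: higher means stronger loss of beta-gal luminescence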
Each line names hits and unclear results; the compound was inactive in the other large screens (follow-up assays come after a bar, where shown). Hits are enriched below; roughly 4.7% of the tested compounds scored in any of these assays.

Cn1nccc1C(=O)Nc1sc2c(c1C#N)CCCC2	none
Cc1ccc(C2(c3ccccc3)NC(=O)N(CC(=O)NCc3ccccc3)C2=O)cc1C (stereo not drawn)	none (no result: PfHsp90 yeast 2, SKKanGAS inh)
COc1ccc(C(c2nnnn2Cc2ccccc2)N2CCN(C/C=C/c3ccccc3)CC2)cc1 (stereo not drawn)	EBI2 antag 50 (no result: PfHsp90 yeast 2, TIM10 inh, tim10-1 inh, tim23-1 inh, SKKanGAS inh) | EBI2 conf inactive | EBI2 agonist inactive | bGal cs inactive
Cc1ccc(CNC(=O)/C=C/c2ccc(S(=O)(=O)NCc3ccco3)cc2)cc1	EBI2 antag 44.5 | EBI2 conf inactive | EBI2 agonist inactive | bGal cs inactive
COc1ccc(-c2cn(-c3ccccc3)c3[n+]2CCS3)cc1	none
COc1ccc(/C=C/c2c([N+](=O)[O-])c(=O)n(C)c(=O)n2C)cc1O	none
Cc1n[nH]c(=S)n(NC(=O)CC(=O)Nn2c(=S)[nH]nc(C)c2=O)c1=O	EBI2 antag 44.4 | EBI2 conf inactive | EBI2 agonist inactive | bGal cs 17.0
O=C(CSc1nnc(SCC(=O)c2ccco2)s1)c1ccco1	none
CC(C)C[C@H](NC(=O)c1nc[nH]c1C(=O)NCC(=O)OC(C)(C)C)C(=O)OC(C)(C)C	none
O=C(COc1ccc2cc(Br)ccc2c1)N1CCCC1	EBI2 antag 69 | EBI2 conf inactive | EBI2 agonist inactive | bGal cs inactive
COc1ccc(CNC(=O)Nc2nc(C(N)c3ccccc3)cs2)cc1 (stereo not drawn)	none (no result: PfHsp90 yeast 2, TIM10 inh, tim10-1 inh, tim23-1 inh, SKKanGAS inh)
CCCCN(Cc1ccco1)C(=O)Cn1ncc2c(=O)oc3ccc(C)cc3c21	EBI2 antag 86 | EBI2 conf inactive | EBI2 agonist inactive | bGal cs inactive
O=C(Nc1ccc2c(c1)OCCO2)N1CCN(c2ccc(F)cc2)CC1	none
CC(C)(C)NS(=O)(=O)c1ccc2[nH]c3c(c2c1)CCCCC3	EBI2 antag 63.1 | EBI2 conf 67.2 | EBI2 agonist inactive | bGal cs inactive
COc1cc2cc(C(c3nnnn3C3CCCC3)N(C)C3CCCCC3)c(=O)[nH]c2cc1OC (stereo not drawn)	EBI2 antag 58 | EBI2 conf 54 | EBI2 agonist inactive | bGal cs inactive
O=C(Nc1ccccc1Cl)c1cc(C2CCCCN2C(=O)CCCc2ccccc2)on1 (stereo not drawn)	none (no result: PfHsp90 yeast 2, TIM10 inh, tim10-1 inh, tim23-1 inh, SKKanGAS inh)
Cc1ccc(NC(=S)NNC(=S)Nc2ccc(C)cc2)cc1	none (no result: TIM10 inh, tim10-1 inh, tim23-1 inh, SKKanGAS inh)
FC(F)(F)c1nnc2sc(-c3ccccn3)nn12	none
CCCCCC(C)NC(=O)c1cc(S(=O)(=O)N2CCCCC2)ccc1N1CCOCC1 (stereo not drawn)	none (no result: SKKanGAS inh)
c1ccc(N(c2ccccc2)c2nc(N3CCCC3)nc(-n3ccnc3)n2)cc1	EBI2 antag 39.6, SKKanGAS inh 78.5 | EBI2 conf inactive | EBI2 agonist inactive | bGal cs inactive
CCOC(=O)c1c(NC(=O)C2=C(C)NC(=S)NC2c2ccc(F)cc2)sc(C)c1C (stereo not drawn)	EBI2 antag 82.1 | EBI2 conf 52.9 | EBI2 agonist inactive | bGal cs inactive
Cc1cc(C)c2c(=O)n(CC(=O)Nc3cccc(Cl)c3C)sc2n1	none
COc1ccccc1C(=O)Nc1ccc2c(c1)nc1n2CCN(C2CCCCC2)C1	none
Cc1cc(C)c(C)c(S(=O)(=O)N2CCN(CC(=O)c3c(N)n(Cc4ccccc4)c(=O)n(C)c3=O)CC2)c1C	none
COc1ccc(-c2csc(NC(=O)c3ccccc3OC)c2C(=O)O)cc1OC	none
Cc1cc(C)n(-c2ccc(C(=O)N3CCN(S(=O)(=O)c4ccc(Br)cc4Cl)CC3)cc2)n1	EBI2 antag 92.0 (no result: PfHsp90 yeast 2, TIM10 inh, tim10-1 inh, tim23-1 inh, SKKanGAS inh) | EBI2 conf 65.3 | EBI2 agonist inactive | bGal cs inactive
COc1ccc2c(c1)c(=O)oc1c(C)c(OCc3cc(C(=O)O)oc3C)ccc12	none
CCc1ccc(S(=O)(=O)Nc2ccc(O)c3c(=O)cc(-c4ccccc4Cl)oc23)cc1	none
Clc1ccc(-c2nnc(CCc3ccccc3)o2)c(Cl)c1	EBI2 antag 55 | EBI2 conf inactive | EBI2 agonist inactive | bGal cs inactive
CCN1CCN(C(=O)c2cc3c(s2)-c2c(C)cccc2OC3)CC1	EBI2 antag 91 | EBI2 conf 78 | EBI2 agonist inactive | bGal cs inactive
COc1ccc(C(=O)C2CCN(C(=O)c3ccc(C)cc3)CC2)cc1	EBI2 antag 53 | EBI2 conf inactive | EBI2 agonist inactive | bGal cs inactive
Cc1cc(OCC(=O)N(C)Cc2ccccc2)ccc1Cl	EBI2 antag 83.3 (no result: SKKanGAS inh) | EBI2 conf 72.2 | EBI2 agonist inactive | bGal cs inactive
O=C(/C=C/c1ccccc1)N1CCN(CC(O)COc2ccccc2)CC1 (stereo not drawn)	EBI2 antag 82.1 | EBI2 conf 54.5 | EBI2 agonist inactive | bGal cs inactive
Cc1ccc(C2CCN(C(=O)Nc3ccc(F)cc3)C2)cc1 (stereo not drawn)	EBI2 antag 71 | EBI2 conf 54 | EBI2 agonist inactive | bGal cs inactive
COCCNC(=S)N1CCN(Cc2cccc(OC)c2)CC1	none
Brc1ccc(-c2nnc3sc(CN4CCC5(CC4)OCCO5)cn23)cc1	EBI2 antag 55.8 (no result: PfHsp90 yeast 2) | EBI2 conf inactive | EBI2 agonist inactive | bGal cs inactive
CSc1ccc(Cn2c(C)c(C(=O)NCc3ccc4c(c3)OCO4)sc2=O)cc1	none (no result: PfHsp90 yeast 2, TIM10 inh, tim10-1 inh, tim23-1 inh, SKKanGAS inh)
C=CCNc1oc(Cc2cccc3ccccc23)nc1C#N	none
COc1ccc(-c2nc(N)ncc2-c2ccccc2OC)c(O)c1	EBI2 antag 46 | EBI2 conf inactive | EBI2 agonist inactive | bGal cs inactive
COc1ccc(-n2nnnc2C(c2ccccc2)N2CCN(C/C=C/c3ccccc3)CC2)cc1 (stereo not drawn)	EBI2 antag 53 (no result: PfHsp90 yeast 2, TIM10 inh, tim10-1 inh, tim23-1 inh, SKKanGAS inh) | EBI2 conf inactive | EBI2 agonist inactive | bGal cs inactive
O=C(c1cc(-c2ccc3c(c2)OCO3)on1)N1CCN(c2ccc(F)cc2)CC1	none
COc1cc(-c2nnc(SCc3c(F)cccc3Cl)o2)cc(OC)c1OC	EBI2 antag 41.6 | EBI2 conf inactive | EBI2 agonist inactive | bGal cs inactive
CCOC(=O)c1[nH]c2ccc(OCC)cc2c1CCCN1C(=O)c2ccccc2C1=O	EBI2 antag 45.9 | EBI2 conf inactive | EBI2 agonist inactive | bGal cs inactive
